# Compound activity deposited in PubChem by National Center for Advancing Translational Sciences (NCATS).
# TGFb SMAD3 inh = blocks TGF-b signaling. actives 1.2% (n = 410,000). AID 588855. Potency, µM (highest dose often 46.1 µM), for inactives: at the highest dose activity, negative = inhibition, most hits filed as inhibitors. HepG2 CAGA-GFP TGF-b/SMAD3 reporter, GFP fluorescence, 18 h; TGF-beta stimulated, 500 pg/mL final; also: potency is read from the fitted curve at half-maximal effect; % is scaled to controls: 0 for no effect and ±100 for the full control effect; nearly all actives have a fitted effect of over 65% in size
#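 Per well, imaged GFP fluorescence of HEPG2 CAGA-GFP cells gives the signal; cells get compound, then TGF-beta (500 pg/mL final), 18 h at 37 degrees C; %Activity versus -TGF-beta and +DMSO controls.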
# Giardia kill = kills Giardia lamblia; actives 0.15% (n = 340,000); Giardia lamblia trophozoite viability; activity change, % at 7.66 µM, hits read low; in the data active = activity change below about -80%; inconclusive = between about -30% and that limit;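 also: parasites exposed to compound for two days anaerobically before the ATP read; % is scaled to controls: 0 for no effect and ±100 for the full control effect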
#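 Giardia lamblia trophozoites (100 cells/well) were incubated with compounds for 48 h at 37 deg C under anaerobic conditions. Viability was read as ATP content by one-step luminescence after 15-30 min at room temperature.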
# uPA surface inh = inhibitors of cell surface uPA generation; actives 0.31% (n = 330,000); AID 540303; Potency, µM (series often up to 38.3 µM), for the others: top-dose activity change, negative = inhibition, most hits filed as inhibitors; cell surface uPA generation assay, qHTS; active = well fitted inhibition curve with a large enough effect; inconclusive = small, poorly fitted or top-dose-only effect; inactive = no such curve, though single readings can be large or run the other way; tested in mouse RAW 264.7 cells; also: potency is read from the fitted curve at half-maximal effect; % is scaled to controls: 0 for no effect and ±100 for the full control effect; nearly all actives have a fitted effect of over 55% in size
# HepG2 tox-1 = HepG2 cytotoxicity, counter-screen for TGF-b inhibitors | HepG2 CAGA-GFP viability, ATP luminescence, 18 h | Potency, µM (top dose mostly 46.1 µM), without a hit: top-dose activity change, negative = cytotoxicity, hits mostly cytotoxic | actives 0.76% (n = 410,000) | AID 588856; also: potency is read from the fitted curve at half-maximal effect
#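 CellTiter-Glo luminescence gave cytotoxicity after 18 hours at 37 degrees C. The cells were HepG2 CAGA-GFP in 1% FBS DMEM, stimulated with 500 pg/mL TGF-beta after compound addition. %Activity was normalised to no-cell wells (complete cell-killing) and DMSO (no toxicity), and curves were fitted and classified.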
# S2 tox = viability counter-screen for ATXN expression inhibitors; S2 cells (HEK-293 line with an ATXN2-luciferase reporter) viability, CellTiter-Fluor protease fluorescence, 24 h; Potency, µM (doses to about 56.7 µM), most hits filed as cytotoxic; actives 0.49% (n = 400,000); AID 651635; also: potency is read from the fitted curve at half-maximal effect; nearly all actives have a fitted effect of over 40% in size
# ATXN2 expr inh = ATXN2 expression inhibition | HEK-293 ATXN2-luciferase reporter, luminescence, 24 h | Potency, µM (titrated, usually from 57 µM), inactives show at the highest dose activity change, negative = inhibition, hits mostly inhibitors | actives 0.72% (n = 360,000) | AID 1745845; also: potency is read from the fitted curve at half-maximal effect; % is scaled to controls: 0 for no effect and ±100 for the full control effect; nearly all actives have a fitted effect of over 55% in size
#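 ATXN2-luciferase reporter cells (luciferase flanked by upstream and downstream ATXN2 gene portions) were treated 24 h at 37 °C with compounds at up to 57 uM. SteadyGlo luminescence gave expression; GF-AFC fluorescence gave viability.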
# TGFb CAGA inh = TGF-b pathway inhibition, cherry-pick retest. shares compounds with TGFb SMAD3 inh. HepG2 CAGA-GFP TGF-b reporter, GFP fluorescence, 18 h; cells stimulated with TGF-beta, 500 pg/mL. Potency, µM (titrated, usually from 46.1 µM), without a hit: top-dose activity, negative = inhibition, most hits filed as inhibitors. actives 63% (n = 1,600). AID 720534; also: potency is read from the fitted curve at half-maximal effect; % is scaled to controls: 0 for no effect and ±100 for the full control effect; nearly all actives have a fitted effect of over 65% in size
# HepG2 tox-2 = toxic to HepG2 cells in TGF-b counterscreen. HepG2 CAGA-GFP viability, ATP luminescence, 18 h; cells stimulated with TGF-beta, 500 pg/mL. actives 27% (n = 1,600). shares compounds with TGFb SMAD3 inh. Potency, µM (doses to about 46.1 µM), for the others: at the top dose activity, negative = cytotoxicity, hits mostly inhibitors; also: potency is read from the fitted curve at half-maximal effect; % is scaled to controls: 0 for no effect and ±100 for the full control effect; nearly all actives have a fitted effect of over 70% in size
# CCL64 TGFb inh = orthogonal confirmation of TGF-b inhibitors in CCL64 cells | CCL64 CAGA-GFP reporter, TGF-b stimulated, GFP fluorescence, 18 h | shares compounds with TGFb SMAD3 inh | actives 41% (n = 1,600) | AID 720536 | Potency, µM (series often up to 46.1 µM), without a hit: at the top dose activity, negative = inhibition, usual class: inhibitors; also: potency is read from the fitted curve at half-maximal effect; nearly all actives have a fitted effect of over 65% in size
# COP TGFb inh = TGF-b inhibition validated with COP promoter; shares compounds with TGFb SMAD3 inh; HepG2 COP-GFP TGF-b reporter, GFP fluorescence, 18 h; cells stimulated by added recombinant TGF-beta; Potency, µM (top dose mostly 46.1 µM), inactives show at the highest dose activity, negative = inhibition, usual class: inhibitors; actives 3% (n = 1,600); AID 720537; also: potency is read from the fitted curve at half-maximal effect; nearly all actives have a fitted effect of over 70% in size
# An asterisk follows results filed as active; i = inactive; ? = inconclusive; / = no result shown. Compounds with a hit are over-represented: about 2.6% of the library has one in this group of screens. Unless noted, calls follow the shape of the dose curve; as a rule, active = well fitted curve in the direction sought with a large enough effect; inconclusive = small, poorly fitted or top-dose-only effect, or another doubt; inactive = no such curve, though single readings can be large; an effect the other way counts as inactive or inconclusive.
SMILES,TGFb SMAD3 inh,Giardia kill,uPA surface inh,HepG2 tox-1,S2 tox,ATXN2 expr inh,TGFb CAGA inh,HepG2 tox-2,CCL64 TGFb inh,COP TGFb inh
Cc1nc(SCC(=O)NCC2CCCO2)c2c3c(sc2n1)CCC3 (stereo not drawn),-10%,-5,-16%,-12%,i,6%,/,/,/,/
CCOC(=O)C1CCCCN1C(=O)c1ccc(-n2cc(NC(=O)c3cccnc3)cn2)cc1 (stereo not drawn),/,/,/,/,i,/,/,/,/,/
O=C(N/N=C/c1ccccc1)c1ccc(OCc2ccccc2)cc1,2%,23,-14%,-37%,i,/,/,/,/,/
O=C(Nc1cccc(Cl)c1)Nc1nnc(-c2ccncc2)s1,7.9µM*,-13,1%,-45%,/,?,10µM*,?,6.5µM*,64%
COc1c(C)c2c(c(O)c1CC=C(C)CCC(=O)O)C(=O)OC2,/,/,/,/,/,64%,/,/,/,/
CC(NC(=O)c1ccco1)c1nnc2n1CCN(Cc1ccc(N(C)C)cc1)CC2 (stereo not drawn),/,/,/,/,i,/,/,/,/,/
COc1ccc(/C=C/C(=O)c2ccc([N+](=O)[O-])o2)cc1OC,2.5µM*,-3,2.5µM*,11µM*,?,8.9µM*,2.9µM*,4.6µM*,2.1µM*,0%
CCOC(=O)Oc1ccc(CCNC(=O)[C@H](CCSC)NC(C)=O)cc1OC(=O)OCC,/,/,/,/,i,12%,/,/,/,/
Cc1ccccc1C(=O)N1CCN(c2ccc(NC(=O)c3ccc([N+](=O)[O-])o3)cc2)CC1,3.2µM*,-91*,-4%,1.1µM*,?,-28%,6.5µM*,16µM*,-7%,?
COc1cc(OC)nc(Nc2nc(C(N)Cc3ccccc3)cs2)n1 (stereo not drawn),?,/,/,-63%,i,-10%,/,/,/,/
N#CSCC(=O)O,/,/,/,/,i,10%,/,/,/,/
CCOc1cc(N2CCOCC2)c(OCC)cc1NC(=O)COc1ccccc1[N+](=O)[O-],0%,7,1%,-14%,i,-14%,/,/,/,/
CC(=O)N1CCC[C@H]1C(=O)N1CCc2c(cnc(C)c2CNC(=O)/C=C/c2cccs2)C1,/,/,/,/,i,/,/,/,/,/
C=C(C)c1cccc(C(C)(C)NC(=O)Nc2nnc(C(C)C)s2)c1,8.9µM*,-1,-5%,8%,?,/,?,0%,-6%,-1%
O=C(Nc1ccc2oc(-c3ccncc3)nc2c1)c1ccc([N+](=O)[O-])o1,5.6µM*,-80*,-10%,-24%,?,2%,6.5µM*,?,?,16%
Cc1scc(C(=O)N/N=C/c2ccco2)c1C,-5%,4,-6%,-1%,i,8%,/,/,/,/
O=[N+]([O-])c1cccc(S(=O)(=O)Nc2nc3ccccc3nc2Nc2cccc(S(=O)(=O)N3CCCCC3)c2)c1,4.5µM*,-10,?,-32%,?,?,3.3µM*,6.5µM*,2.9µM*,1%
CCN(C[C@H]1N[C@@](Cc2ccccc2)(C(=O)OC)[C@H]2C(=O)N(Cc3ccccc3)C(=O)[C@@H]12)C(=O)Nc1ccc(F)cc1,13µM*,13,-7%,-6%,?,-18%,23µM*,-17%,?,-2%
COc1ccc(CNC(=O)[C@@H]2CCCN2C(=O)[C@@H]2Cc3ccccc3CN2C(=O)OC(C)(C)C)cc1,11µM*,?,4%,-7%,i,1%,13µM*,-17%,12%,-6%
CC1C(=O)N(Cc2cn(CCC3OCCCO3)nn2)CCS(=O)(=O)N1Cc1ccc(-c2ccc(Cl)cc2)cc1 (stereo not drawn),13µM*,/,/,-27%,28µM*,18µM*,?,?,?,67%
O=[N+]([O-])c1ccc(NC(=S)NCCc2ccc(Cl)cc2)cc1,6.3µM*,-15,-11%,11µM*,?,?,15µM*,21µM*,4.6µM*,97%
CCOc1ccc(CCNC(=O)C(O)c2ccccc2)cc1 (stereo not drawn),9%,5,4%,7%,i,-1%,/,/,/,/
CCOC(=O)c1c(C)oc2c1C(=O)c1ccccc1C2=O,5µM*,-81*,?,5µM*,i,?,5.2µM*,5.8µM*,4.6µM*,16µM*
CCC1CN(CCNC(=O)c2scc3c2OCCO3)Cc2cc(OC)ccc2O1 (stereo not drawn),/,/,/,/,i,/,/,/,/,/
O=C(NC1CCCC(C(F)(F)F)C1)c1ccc([N+](=O)[O-])o1 (stereo not drawn),10µM*,-91*,?,16µM*,i,-8%,7.3µM*,23µM*,?,?
Brc1cc(Br)c2ncnc(N3CCCCC3)c2c1,6.3µM*,6,-3%,-40%,i,-23%,9.2µM*,4.1µM*,?,42%
CN(Cc1ccc(Cl)cc1)C(C(=O)NC1CCCCC1)c1cc2ccccc2o1 (stereo not drawn),?,/,/,-14%,i,14%,/,/,/,/
C/C(=N\NC(=O)COc1ccccc1-c1ccccc1)c1ccccn1,11µM*,-19,7%,-18%,/,?,9.2µM*,?,?,-8%
COc1ccc(/C=C2/CCCC(CN(C)C)C2=O)cc1 (stereo not drawn),6.3µM*,3,0%,-33%,/,?,2.6µM*,7.3µM*,4.1µM*,?
